# Bioassay records (PubChem)
# This is a sample that favours compounds with a hit; in the whole collection about 1.2% have one here.
# NOD2 RIPK2 PPI: blocks binding of human NOD2 to RIPK2; actives 0.38% (n = 360,000); CHO BLA complementation NOD2-RIPK2, CCF4 ratio; AID 624267; O43353; inhibition, % at 4.98 µM; in the data active means inhibition above about 21%;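 further: 0% = vehicle only and 100% = reference blocker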
# NPR2 activator: GC-B (human) receptor activation | HEK293-GC-B cells, CNP EC30, cGMP TR-FRET; 0% at EC30 CNP, 100% saturating CNP | AID 1920062 | actives 0.11% (n = 370,000) | activation, % at 10 µM | P20594;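 active means activation at 10 µM reaching about 35% in either raw or pattern-adjusted values, limit read from the data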
# TLR9-MyD88 block: blocks human TLR9 binding to MyD88; actives 0.21% (n = 340,000); AID 504734; inhibition, % at 4.98 µM; Q9NR96+Q99836; CHO BLA complementation TLR9-MyD88, CCF4 FRET ratio;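 active means inhibition above the mean over all tested compounds plus 3 SD, cut at about 21% in these data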;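 further: 0% = DMSO only wells and 100% = clavulanate BLA inhibitor control wells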
# Neddylation inh: blocks human cullin neddylation; P61081+Q13564; TR-FRET cullin neddylation, biochemical; inhibition, % at 25 µM; actives 0.58% (n = 360,000); in the data active means inhibition above about 36%
# GC-A act: GC-A (human) enzyme activation. HEK293 GC-A cells, cGMP TR-FRET, EC30 ANP; 0% at EC30 ANP, 100% saturating ANP. activation, % at 10 µM. actives 0.14% (n = 370,000); in the data active means activation above about 40%
# TLR4-MyD88 BLA: TLR4-MyD88 interaction inhibition in cells; O00206+Q99836; HeLa CL3-4 TLR4/MyD88 BLA complementation, FRET ratio; actives 0.18% (n = 200,000); inhibition, % at 8.4 µM; in the data active means inhibition above about 25%;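 further: 0% = vehicle and 100% = reference inhibitor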
# Neddyl conf: confirmation of human cullin neddylation inhibitors | shares compounds with Neddylation inh | TR-FRET cullin neddylation biochemical assay | calls only at 25 µM | actives 13% (n = 1,800) | AID 652217; in the data active means inhibition above about 40%;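 further: neddylation substrate is the cullin 1 ring ligase complex with SKP2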
# An asterisk follows results filed as active; i = inactive; . = no result given; + = active, no number.
SMILES,NOD2 RIPK2 PPI,NPR2 activator,TLR9-MyD88 block,Neddylation inh,GC-A act,TLR4-MyD88 BLA,Neddyl conf
Cc1cccc(NC2SC(=O)N(CC(=O)O)C2=O)c1 (configuration not stated),-5,0,-7,8,0,6,.
Cc1ccn2cc(C(=O)Nc3nnc(C)s3)nc2c1,-6,4,-2,40*,-2,8,i
COc1ccc(C(c2c(NC(=O)c3ccccc3)sc(C)c2C)N2CCN(CCO)CC2)cc1 (configuration not stated),3,1,-6,-2,-1,-17,.
Cn1c(N/N=C/c2cccs2)nc2c1c(=O)n(Cc1ccccc1)c(=O)n2C,-1,10,3,39*,9,7,i
Cc1nc([N+](=O)[O-])c(Br)n1CC(=O)c1ccccc1,2,7,-5,-6,2,1,.
CCOC(=O)[C@@]12CN(C(=O)OC(C)(C)C)CC=C1N(Cc1ccc(OC)cc1)C(=O)[C@H]2CC(=O)N1CCC(c2ccccc2)CC1,.,4,.,.,-1,.,.
COc1cc(NC(=O)Cc2ccccc2)c(C(=O)O)cc1OC,8,2,-1,3,1,-4,.
CCN(CC)C(=O)c1nc[nH]c1C(=O)N1CCN(c2ccccc2)CC1,-3,8,5,-8,2,.,.
O=C(OC1CCOC1=O)c1cc(-c2cccs2)nc2ccccc12 (configuration not stated),-6,8,-10,.,51*,2,.
CCOC(=O)CSc1nnc(-c2ccc(Cl)cc2Cl)o1,5,1,-6,1,67*,-2,.
CCCNC(=O)c1oc2ccc3c(c2c1C)C=CC(C)(C)O3,-2,-7,0,40*,6,.,i
Fc1ccccc1CNc1nc(-c2cccnc2)nc2ccccc12,-5,36*,-7,-8,32,.,.
COc1ccc(-c2ccnc3cc(C(=O)O)nn23)cc1,-4,-3,4,53*,2,4,.
C[C@@H]1N[C@H]2N(C1=O)c1ccccc1[C@@]21C[C@@H]2C(=O)N[C@](C)(O1)c1nc3ccccc3c(=O)n12,.,-3,.,.,-2,.,.
C/C(=N\NC(=O)c1ccc(N2CCCC2=O)cc1)c1ccc(O)cc1O,-8,1,-6,63*,-3,.,i
C=C(C)[C@@H]1CC2=C(OC)C(CC=C(C)C)(CC=C(C)C)C(=O)C(C(=O)c3ccccc3)=C2O1,.,-15,.,.,-17,.,.
COc1ccc2cc(-c3cccc4[nH]cc(C)c34)ccc2c1,.,0,.,.,0,.,.
CN(C)C(=O)CSc1ncccc1-c1nc2ccccc2[nH]1,6,-2,-4,37,-2,.,.
Cn1cncc1C#Cc1ccc2cc(CCCO)oc(=O)c2c1,-4,-1,-2,45*,0,.,.
COc1ccc(C(CNC(=O)c2ccco2)N2CCOCC2)cc1 (configuration not stated),-3,-3,-17,-27,-1,.,.
COc1ccc(CCn2c(C)ccc2C)cc1OC,.,.,.,.,.,-14,.
NC(=S)Nc1cccc2cc3ccccc3cc12,5,-5,8,47*,-3,11,.
CC(OC(=O)c1snc(C(=O)NC2CCCCC2)c1N)C(=O)NC(C)(C)C (configuration not stated),6,6,0,40*,7,-16,+
Cc1ccc(S(=O)(=O)CCC(=O)c2ccc(F)cc2)cc1,6,-3,-9,-7,71*,.,.
CC(=O)O[C@H]1CC[C@@]2(C)C(CCC3C2CC[C@]2(C)OC(=O)CCC32)C1 (some centres not stated),-8,0,-3,7,3,-6,.
COc1ccc(C(c2c(NC(=O)c3ccco3)sc(C)c2C)N2CCOCC2)cc1 (configuration not stated),6,-20,3,45*,-26,.,.
